# Sampled rows, rich in hits. Any-hit rate of the full collection: about 10%.
# 12-hLO inh: blocks human 12-lipoxygenase activity; P18054; purified 12-hLO, xylenol orange hydroperoxide absorbance; Potency, µM (titrated, usually from 57.1 µM), without a hit: at the top dose activity change, negative = inhibition, hits mostly inhibitors; 0.12% of 150,000 active; AID 1452; also: potency is read from the fitted curve at half-maximal effect; nearly all actives have a fitted effect of over 55% in size
# Target sequence (P18054 whole entry, looked up): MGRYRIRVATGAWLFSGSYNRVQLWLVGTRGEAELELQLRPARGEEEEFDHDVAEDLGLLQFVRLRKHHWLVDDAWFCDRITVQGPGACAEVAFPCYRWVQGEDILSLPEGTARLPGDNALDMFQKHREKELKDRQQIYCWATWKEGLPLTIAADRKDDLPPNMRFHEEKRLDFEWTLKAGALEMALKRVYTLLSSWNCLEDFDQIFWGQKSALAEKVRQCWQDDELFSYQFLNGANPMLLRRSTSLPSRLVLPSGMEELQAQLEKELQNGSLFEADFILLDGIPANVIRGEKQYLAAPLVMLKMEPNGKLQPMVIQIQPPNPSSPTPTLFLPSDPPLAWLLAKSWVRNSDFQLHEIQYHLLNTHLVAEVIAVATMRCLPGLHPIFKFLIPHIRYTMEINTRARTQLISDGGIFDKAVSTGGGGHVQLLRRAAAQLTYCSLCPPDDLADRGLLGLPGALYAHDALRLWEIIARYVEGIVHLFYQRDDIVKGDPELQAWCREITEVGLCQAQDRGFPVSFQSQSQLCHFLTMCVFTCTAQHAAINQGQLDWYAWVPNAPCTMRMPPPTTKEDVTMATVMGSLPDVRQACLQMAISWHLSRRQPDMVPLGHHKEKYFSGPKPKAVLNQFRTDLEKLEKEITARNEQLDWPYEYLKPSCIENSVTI
#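 Hydroperoxide formation by human 12-lipoxygenase from 40 uM arachidonic acid was followed colorimetrically via ferric-xylenol orange complex, using the 573/405 nm absorbance ratio. Enzyme concentration was 150 nM, with 30 min reaction at room temperature.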
# aGal spleen mod: alpha-galactosidase A (human) modulation; 0.008% of 240,000 active; human spleen homogenate, 4MU-alpha-Gal fluorescence, 40 min; P06280; Potency, µM (highest dose often 80 µM), without a hit: top-dose activity change, negative = inhibition, hits mostly inhibitors;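 also: potency is read from the fitted curve at half-maximal effect; 0% = enzyme with vehicle and -100% = no enzyme basal signal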
#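 Inhibition or activation of alpha-galactosidase in human spleen homogenate is scored by 4-MU fluorescence after 40 min at 37C, pH 5.0, with 1 mM substrate. AC50s come from concentration-response fitted to the Hill equation.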
# ALDH1A1 inh: inhibitors of human aldehyde dehydrogenase 1A1; P00352; Purified ALDH1A1, NADH fluorescence, propionaldehyde substrate; Potency, µM (titrated, usually from 75.3 µM), inactives show at the highest dose activity, negative = inhibition, most hits filed as inhibitors; 7.3% of 220,000 active; AID 1030; active = well fitted inhibition curve with a large enough effect, not every such curve was filed as active; inconclusive = small, poorly fitted or top-dose-only effect, or another doubt; inactive = no such curve, though single readings can be large or run the other way;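 also: potency is read from the fitted curve at half-maximal effect; plate controls were no enzyme wells and a reference inhibitor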
# HPGD inh: blocks human HPGD enzyme activity; purified HPGD, NADH fluorescence kinetic, PGE2 substrate; Potency, µM, for inactives: at the top dose activity change, negative = inhibition, most hits filed as inhibitors; 4.3% of 150,000 active; AID 894; active = well fitted inhibition curve with a large enough effect, not every such curve was filed as active; inconclusive = small, poorly fitted or top-dose-only effect, or another doubt; inactive = no such curve, though single readings can be large or run the other way; also: potency is read from the fitted curve at half-maximal effect
#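 NADH formation kinetics: reaction with 30 uM PGE2 and 1 mM NAD+ (final), 20 nM enzyme, Tris-HCl pH 8 with Tween 20, after 15 min compound preincubation at room temperature. Fluorescence change, last versus first of five reads.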
# GLA inh pH 4.5: alpha-galactosidase A (human) inhibition, pH 4.5; 230,000 tested, under 10 active; purified enzyme, 4-MU-alpha-Gal fluorescence, pH 4.5; P06280; activity change, negative = inhibition, % at 105 µM; AID 1467;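 also: 0% = full activity with enzyme and -100% = basal without enzyme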
# PNC inhibitor: perinucleolar compartment assembly inhibition; PC3M PTB-GFP, PNC prevalence imaging, 16 h; hits give low values; 3.1% of 140,000 active; activity change (PNC), negative = inhibition, % at 10 µM;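 active = readout at or below -70, meaning at least 70% loss of cells showing the perinucleolar compartment, a nuclear body marking cancer cells; inconclusive = readout between -30 and a set limit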;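 also: plate controls were DMSO wells for no effect and camptothecin positive control wells for full effect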
#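 Compounds are pinned in duplicate onto adhered PC3M cells stably expressing GFP-tagged PTB and incubated 16 h at 37 C. Cells are then fixed, nuclei stained with Hoechst, and PNC-positive cells counted.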
# Active calls of the source: *; ? = inconclusive; / = no result shown; [ ] = remark or other dose. Unless noted, calls follow the shape of the dose curve; as a rule, active = well fitted curve in the direction sought with a large enough effect; inconclusive = small, poorly fitted or top-dose-only effect, or another doubt; inactive = no such curve, though single readings can be large; an effect the other way counts as inactive or inconclusive. Unless noted, % is scaled to controls: 0 for no effect and ±100 for the full control effect.
SMILES,12-hLO inh,aGal spleen mod,ALDH1A1 inh,HPGD inh,GLA inh pH 4.5,PNC inhibitor
CCCCOCCCNC(=O)c1ccc2c(c1)OCO2,-14%,7%,-1%,25µM*,11,13
CCn1ncc(C2=NOC(C(=O)Nc3ccc(C)cc3)C2)c1C (stereo not drawn),2%,-3%,9%,-6%,8,?
CN1CCN(c2ncc3nc(-c4ccc(Cl)cc4)c(=O)n(CCC#N)c3n2)CC1,-23%,3%,?,?,/,/
CC(C)c1ccc(-c2nnc(N)s2)cc1,2%,-7%,2%,35µM*,-3,4
CCOC(=O)/C(C#N)=C/c1cc(C)n(-c2ccc(C)cc2)c1C,-9%,4%,11µM*,-14%,-9,-10
O=S(=O)(c1ccccc1)c1nc(-c2ccccc2)oc1N1CCCCC1,-8%,6%,0.45µM*,?,-3,-18
O=C(Nc1ccc(N2CCOCC2)cc1)c1ccc2nc(-c3ccco3)c(-c3ccco3)nc2c1,1%,-3%,3%,-9%,-3,-20
Cn1c(N)c(C(=O)COC(=O)Cn2cc(C(F)(F)F)ccc2=O)c(=O)n(C)c1=O,0%,-5%,7%,16µM*,7,?
S=C(NCc1cccnc1)Nc1cccc2ccccc12,1%,2%,5µM*,-20%,-3,-7
CCCC(=O)OCCNc1cc(Sc2nccn2C)c2nonc2c1[N+](=O)[O-],-1%,-3%,?,28µM*,0,-20
Cc1nn(C)c(C)c1/C=N/NC(=O)c1csc2ccccc12,-1%,0%,22µM*,-11%,0,?
COc1ccc(N(C(=O)Cc2cccs2)C2C=CS(=O)(=O)C2)cc1 (stereo not drawn),/,-6%,28µM*,/,-4,/
Cc1cc(=O)[nH]c(SCC(=O)Nc2ccc(C(=O)O)cc2)n1,1%,2%,?,22µM*,-12,16
Cc1cccc(N2C(=O)CC(N3CCN(c4ccccc4)CC3)C2=O)c1 (stereo not drawn),1%,10%,?,-12%,1,0
Cc1cc(C(=O)NCc2cccs2)cs1,4%,-2%,2%,28µM*,-2,-8
O=C(COC(=O)CNS(=O)(=O)/C=C/c1ccccc1)Nc1cc(S(=O)(=O)N2CCCCC2)ccc1Cl,/,11%,-9%,/,?,/
COc1ccc(N/C(=C(/C(Cl)=C(Cl)Cl)[N+](=O)[O-])n2nnc3ccccc32)cc1,-2%,0%,16µM*,-21%,0,30
O=C(CCCOc1ccccc1)NCCc1ccccc1,/,-5%,4%,/,5,/
O=C(CSc1nnc(CNC(=O)c2cccs2)o1)NC1CCCC1,6%,2%,-2%,-19%,1,-100*
Cc1cccc(OC(=O)C2C(c3ccccc3)C(C(=O)O)C2c2ccccc2)c1 (stereo not drawn),0%,4%,?,0%,6,?
Cc1nn(-c2ccccc2)c(N2CCCC2)c1/C=N/NC(=O)c1cc2ccccc2cc1O,-2%,0%,5%,?,-7,-1
CC(=O)Nc1ccc(OCC(=O)N(CC(C)C)C2CCS(=O)(=O)C2)cc1 (stereo not drawn),/,-9%,6%,/,3,/
Cc1ccc(/C=C/C(=O)NCCc2c[nH]c3ccccc23)o1,/,3%,14µM*,/,0,/
Cc1ccc(NC(=O)c2[nH]cnc2C(=O)NN)cc1,/,-2%,-8%,/,5,/
O=C(CSc1nnnn1-c1ccccc1)CSc1nnnn1-c1ccccc1,3%,-3%,3.2µM*,-16%,-5,10
SMILES,12-hLO inh,aGal spleen mod,ALDH1A1 inh,HPGD inh,GLA inh pH 4.5,PNC inhibitor
Oc1ccccc1C(=S)N1CCCCCC1,8%,3%,25µM*,8.9µM*,-2,?
[Cu].[NH-][C@H](CC(=O)O)C(=O)O.[NH-][C@H](CC(=O)O)C(=O)O,-5%[11.4 µM],/,1%[13.5 µM],-7%,/,/
Cn1c(SCc2ccc([N+](=O)[O-])cc2)nnc1-c1cccnc1,/,13%,1%,/,1,/
O=[N+]([O-])c1ccc(N2CCCCC2)cn1,/,2%,1%,/,-3,/
CCC(=O)N(CC)C1=C(O)c2ccccc2C(=O)C1=O,-1%,0%,22µM*,13µM*,-21,?
O=C(NNC(=S)Nc1ccc(F)cc1)c1cccc([N+](=O)[O-])c1,/,4%,-6%,/,-11,/
OCCC1CN(C2CCN(c3ccccc3)CC2)CCN1Cc1ccc(F)c(F)c1 (stereo not drawn),/,6%,-2%,/,-1,/
CCCCCNC(=O)c1ccc2c(=O)n(CCCN3CCCC3=O)c(=S)[nH]c2c1,/,-2%,?,/,11,/
CC(=O)Nc1cccc(OCCCNS(=O)(=O)c2ccc(F)cc2)c1,/,-10%,4%,/,3,/
CC(=O)c1cccc(NC(=O)c2nc(-c3ccccc3)oc2C)c1,/,-14%,?,/,0,/
O=C(CSc1nnc(SCc2cccc3ccccc23)s1)Nc1ccc(C(=O)O)cc1,/,1%,-14%,/,1,/
O=S(=O)(Nc1cc(Sc2ncn[nH]2)c(O)c2ccccc12)c1ccccc1,/,15%,14µM*,/,-17,/

# Source: PubChem
